In PMC8384837, “Expanding the binding specificity for RNA recognition by a PUF domain”:

target: PUM1 PUF domain R4-PHL (Homo sapiens, UniProt Q14671 828-1176, N971P;Q975L); experiment: yeast three-hybrid, YBZ-1, SC-Leu-His + 0.5 mM 3-AT, 4 days; conditions: tags: N-Gal4 AD-HA kept; label: inside an RPR1-promoter hybrid RNA with tandem MS2 sites; ssRNA
Method in brief: (§1)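 Pumilio-1 PUF domain libraries, randomized at the three base-contacting residues of each repeat, were co-expressed with matching RNA elements from a centromeric plasmid in strain YBZ-1, which carries a LexA–MS2 coat fusion and a HIS3 reporter. Transformants grew for four days on SC-Leu (input) or on SC-Leu-His + 0.5 mM 3-AT (selection), and the repeat regions were PCR-amplified and Illumina-sequenced. The interaction score is the log change in variant frequency from input to selection. That logarithm is base 2, with a pseudocount of 1 where a variant was absent.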

Point of comparison: “GGCUAGAACUAGUGGAUCCCCCGGCGCCCGGCGGCUCGAGCCCGGGUAAGUGUAAAUAGUCUGCAUGCCGCCGGGCGCCAUGCCUGCAGGUCGACUCUAGAAAACAUG”, binding signal 5.53 log2 enrichment (interaction score). Against it:
- GGCUAGAACUAGUGGAUCCCCCGGCGCCCGGCGGCUCGAGCCCGGGUAAGUGUAUAUAGUCUGCAUGCCGCCGGGCGCCAUGCCUGCAGGUCGACUCUAGAAAACAUG — higher, 5.92 log2 enrichment (interaction score)
- GGCUAGAACUAGUGGAUCCCCCGGCGCCCGGCGGCUCGAGCCCGGGUAAGUGUACAUAGUCUGCAUGCCGCCGGGCGCCAUGCCUGCAGGUCGACUCUAGAAAACAUG — lower, 3.73 log2 enrichment (interaction score)

target: PUM1 PUF domain R1-RTV (Homo sapiens, UniProt Q14671 828-1176, S863R;R864T;Q867V); experiment: as above; conditions: tags: N-Gal4 AD-HA kept; label: inside an RPR1-promoter hybrid RNA with tandem MS2 sites; ssRNA
Method in brief: as §1

Point of comparison: “GGCUAGAACUAGUGGAUCCCCCGGCGCCCGGCGGCUCGAGCCCGGGUAAGUGUAAAUCGUCUGCAUGCCGCCGGGCGCCAUGCCUGCAGGUCGACUCUAGAAAACAUG”, binding signal 4.19 log2 enrichment (interaction score). Against it:
- GGCUAGAACUAGUGGAUCCCCCGGCGCCCGGCGGCUCGAGCCCGGGUAAGUGUAAAUUGUCUGCAUGCCGCCGGGCGCCAUGCCUGCAGGUCGACUCUAGAAAACAUG — lower, 3.33 log2 enrichment (interaction score)
- GGCUAGAACUAGUGGAUCCCCCGGCGCCCGGCGGCUCGAGCCCGGGUAAGUGUAAAUGGUCUGCAUGCCGCCGGGCGCCAUGCCUGCAGGUCGACUCUAGAAAACAUG — lower, 2.39 log2 enrichment (interaction score)
